Measurements published in PubChem BioAssay (Tox21).
Inconclusive results are not listed. The source made the active and inactive calls. Unless noted, calls follow the shape of the dose curve; as a rule, active = well fitted curve in the direction sought with a large enough effect in the repeat runs; inconclusive = weak or mixed curves; inactive = no such curve, though single readings can be large; an effect the other way counts as inactive or inconclusive.

What was measured:
[1] = A CellTox Green Cytotoxicity Assay to monitor cytotoxicity in HEK293 cells - 32 hour (AID 1224881); also: nearly all actives have a fitted effect of over 40% in size
Procedure, shortened: (§1)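 Cells (HEK293, 600/well) and dye reagent are dispensed together. After 5 h at 37 C, 23 nL compound is pinned in. Plates stay at 37 C for 40 h with fluorescence read at 0h, 8h, 16h, 24h, 32h and 40h.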

[2] = A CellTox Green Cytotoxicity Assay to monitor cytotoxicity in HepG2 cells - 32 hour (AID 1224883); also: nearly all actives have a fitted effect of over 50% in size
Procedure, shortened: (§2)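 Cells and non-lytic dye reagent are dispensed together (600 HepG2 cells/well) and incubated 5 h before DMSO compound transfer. Kinetic fluorescence is then recorded in the same wells during 40 h at 37 C.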

[3] = A CellTox Green Cytotoxicity Assay to monitor cytotoxicity in HEK293 cells - 8 hour (AID 1224884); also: nearly all actives have a fitted effect of over 35% in size
Procedure, shortened: as §1

[4] = qHTS RealTime-Glo MT Cell Viability Assay in HepG2 cells - 16 hour (AID 1224885); also: nearly all actives have a fitted effect of over 50% in size
Procedure, shortened: (§3)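 Real-time, nonlytic viability: 600 HepG2 cells/well mixed with NanoLuc enzyme plus prosubstrate; 5 h settle, compound (DMSO) added by pintool; luminescence monitored over 40 h at 37 C.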

[5] = qHTS RealTime-Glo MT Cell Viability Assay in HEK293 cells - 24 hour (AID 1224886); also: top concentration of the series differs between compounds; nearly all actives have a fitted effect of over 50% in size
Procedure, shortened: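 Cells + reagent dispensed (600 cells/well, HEK293) → 5 h at 37 C/5% CO2 → 23 nL compound in DMSO pinned → 40 h at 37 C → luminescence read at 0, 8, 16, 24, 32, 40 h.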

[6] = A CellTox Green Cytotoxicity Assay to monitor cytotoxicity in HEK293 cells - 16 hour (AID 1224888); also: nearly all actives have a fitted effect of over 35% in size
Procedure, shortened: as §1

[7] = qHTS RealTime-Glo MT Cell Viability Assay in HepG2 cells - 0 hour (AID 1224889); also: nearly all actives have a fitted effect of over 50% in size
Procedure, shortened: as §3

[8] = A CellTox Green Cytotoxicity Assay to monitor cytotoxicity in HepG2 cells - 8 hour (AID 1224890); also: nearly all actives have a fitted effect of over 45% in size
Procedure, shortened: as §2

[9] = qHTS assay to identify small molecule antagonists of the estrogen receptor alpha (ER-alpha) signaling pathway using the BG1 cell line in the presence of 0.1 nM 17-beta-estradiol - cell viability counter screen (AID 1259241); also: nearly all actives have a fitted effect of over 40% in size
Procedure, shortened: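 Estradiol-stimulated (0.1 nM) VM7Luc4E2 cells exposed to compounds 22 hr; viability measured by fluorescence of cleaved CellTiter-Fluor substrate after 30 min.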

[10] = qHTS assay to identify small molecule antagonists of the androgen receptor (AR) signaling pathway using the MDA cell line in the presence of 0.5 nM R1881 - cell viability counter screen (AID 1259242); also: nearly all actives have a fitted effect of over 45% in size
Procedure, shortened: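 Steps: plate MDA-kb2 cells, rest 5 hr at 37C without CO2; pin in compounds in DMSO; add R1881 to 0.5 nM final; incubate 16 hr; add CellTiter-Fluor, 30 min; read fluorescence.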

[11] = target: Estrogen receptor (Homo sapiens) (UniProt P03372); assay: qHTS assay to identify small molecule antagonists of the estrogen receptor alpha (ER-alpha) signaling pathway using the BG1 cell line in the presence of 0.1 nM 17-beta-estradiol (AID 1259244); also: nearly all actives have a fitted effect of over 50% in size
Sequence of Estrogen receptor (Homo sapiens) (P03372 whole entry, looked up): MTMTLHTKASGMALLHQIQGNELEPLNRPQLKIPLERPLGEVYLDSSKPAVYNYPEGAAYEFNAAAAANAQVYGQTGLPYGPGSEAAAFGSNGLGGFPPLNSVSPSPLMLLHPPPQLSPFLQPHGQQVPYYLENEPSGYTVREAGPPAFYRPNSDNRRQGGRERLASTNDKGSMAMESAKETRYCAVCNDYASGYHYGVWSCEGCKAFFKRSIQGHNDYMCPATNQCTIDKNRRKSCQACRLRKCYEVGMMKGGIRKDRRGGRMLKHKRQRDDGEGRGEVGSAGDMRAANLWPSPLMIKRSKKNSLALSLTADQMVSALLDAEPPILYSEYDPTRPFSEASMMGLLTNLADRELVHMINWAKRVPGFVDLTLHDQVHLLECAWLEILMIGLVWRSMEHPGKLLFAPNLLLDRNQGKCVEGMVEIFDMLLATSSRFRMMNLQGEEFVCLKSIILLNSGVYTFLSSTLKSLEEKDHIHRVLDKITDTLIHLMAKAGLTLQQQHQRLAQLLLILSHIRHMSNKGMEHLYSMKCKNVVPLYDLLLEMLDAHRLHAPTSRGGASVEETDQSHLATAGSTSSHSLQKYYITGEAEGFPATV
Procedure, shortened: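 Antagonist mode: compounds in DMSO are pinned onto VM7Luc4E2 reporter cells, 0.1 nM final 17beta-estradiol is added, and after 22 h at 37C luciferase luminescence is measured with ONE-Glo.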

[12] = qHTS assay to identify small molecule HDAC inhibitors (AID 1259364);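 also: wild-type HCT-116 cells with endogenous class I/II HDAC activity; top concentration of the series differs between compounds; nearly all actives have a fitted effect of over 45% in size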
Procedure, shortened: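 Cells (HCT-116, wild type) are seeded at 1,500 per well, incubated overnight, treated with compound in DMSO for 2 hr, then developed with HDAC-Glo I/II reagent for 30 min at room temperature.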

[13] = qHTS assay to identify small molecule HDAC inhibitors - cell viability counter screen (AID 1259365)
Procedure, shortened: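 After overnight seeding at 1,500 cells per well, wild-type HCT-116 cultures took up compounds in DMSO for 2hr at 37 C. Viable cell content came from luminescence with CellTiter-Glo.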

[14] = qHTS assay to identify small molecule agonists of the sonic hedgehog signaling (Shh) pathway - cell viability counter screen (AID 1259366); also: nearly all actives have a fitted effect of over 50% in size
Procedure, shortened: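 Same-well cytotoxicity read. Gli1-Luc reporter 3T3 cells; compounds 24hr, 37C/5% CO2; CellTiter-Fluor fluorescence.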

[15] = qHTS assay to identify small molecule antagonists of the sonic hedgehog signaling (Shh) pathway - cell viability counter screen (AID 1259367); also: nearly all actives have a fitted effect of over 55% in size
Procedure, shortened: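 Tox21 library chemicals were tested on a Gli1-Luc NIH/3T3 clone (2,000 cells/well) stimulated by conditioned medium; viability was quantified as fluorescence from CellTiter-Fluor reagent added at 23 hr.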

[16] = qHTS assay to identify small molecule agonists of the sonic hedgehog signaling (Shh) pathway (AID 1259368; calls by dose curve;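 also: NIH/3T3-derived 3T3Gli1-Luc cells carrying a stable Gli1-driven firefly luciferase reporter; series mostly up to about 92 µM; nearly all actives have a fitted effect of over 15% in size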)
Procedure, shortened: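 Cells of a mouse NIH/3T3 clone stably expressing luciferase under the Gli1 transcriptional response element are exposed to test chemicals for 24 hr at 37 C. Pathway activation is detected as a rise in luminescence.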

[17] = qHTS RealTime-Glo MT Cell Viability Assay in HEK293 cells - 8 hour (AID 1224887)
Procedure, shortened: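 Real-time viability in HEK293: signal arises when living cells convert a prosubstrate for NanoLuc in the medium, so luminescence tracks viable cell number. Compound (23 nL, DMSO) added 5 h post-seeding; kinetic reads at 0–40 h, 37 C.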

[18] = qHTS assay to identify small molecule phospholipidosis (PLD) inducers (AID 1259344; active = well fitted curve in the direction sought with a large enough effect; an effect the other way counts as inactive or inconclusive)
Procedure, shortened: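 Image-based: LipidTOX Red pit count/intensity per well and per cell; HepG2, 24 h compound at 37 C, PFA fixation, Hoechst counterstain.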

[19] = target: Androgen receptor (Homo sapiens) (UniProt P10275); assay: qHTS assay to identify small molecule antagonists of the androgen receptor (AR) signaling pathway using the MDA cell line in the presence of 0.5 nM R1881 (AID 1259243); also: nearly all actives have a fitted effect of over 50% in size
Sequence of Androgen receptor (Homo sapiens) (P10275 whole entry, looked up): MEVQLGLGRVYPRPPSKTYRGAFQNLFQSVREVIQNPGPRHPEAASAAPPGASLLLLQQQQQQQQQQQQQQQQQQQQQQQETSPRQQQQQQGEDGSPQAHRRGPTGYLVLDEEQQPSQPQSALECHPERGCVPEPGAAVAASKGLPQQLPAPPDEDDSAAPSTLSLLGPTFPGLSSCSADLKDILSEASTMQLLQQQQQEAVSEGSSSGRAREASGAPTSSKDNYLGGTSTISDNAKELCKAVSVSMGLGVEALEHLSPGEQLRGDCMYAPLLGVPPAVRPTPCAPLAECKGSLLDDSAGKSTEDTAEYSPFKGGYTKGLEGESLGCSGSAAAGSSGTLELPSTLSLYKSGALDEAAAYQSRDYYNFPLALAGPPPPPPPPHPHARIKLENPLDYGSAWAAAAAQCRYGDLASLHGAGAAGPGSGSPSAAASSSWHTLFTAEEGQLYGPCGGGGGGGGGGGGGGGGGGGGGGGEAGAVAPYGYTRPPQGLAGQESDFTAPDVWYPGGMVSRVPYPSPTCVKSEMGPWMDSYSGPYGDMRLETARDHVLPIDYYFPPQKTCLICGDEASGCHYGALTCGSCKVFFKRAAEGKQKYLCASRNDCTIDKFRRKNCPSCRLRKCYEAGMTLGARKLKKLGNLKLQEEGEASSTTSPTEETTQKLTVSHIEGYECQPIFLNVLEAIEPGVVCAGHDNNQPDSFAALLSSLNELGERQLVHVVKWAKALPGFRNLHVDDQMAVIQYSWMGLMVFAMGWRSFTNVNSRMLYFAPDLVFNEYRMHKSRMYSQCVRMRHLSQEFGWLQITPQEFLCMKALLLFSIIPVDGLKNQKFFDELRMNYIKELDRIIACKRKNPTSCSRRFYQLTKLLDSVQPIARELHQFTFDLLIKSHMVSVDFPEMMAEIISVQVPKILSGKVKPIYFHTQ
Procedure, shortened: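 Stably transfected MDA-kb2 cells express luciferase from an MMTV promoter bearing both AR and GR response elements. Compounds plus 0.5 nM R1881 (final) were incubated 16 hr at 37C without CO2, then luminescence measured.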

Measured: Potency

Cc1nc(N(C)C)nc(OC(=O)N(C)C)c1C
not listed: [17] | [18] | [19]
inactive: all other assays above

CC(Cc1ccccc1)NCc1ccccc1Cl (stereo not drawn)
not listed: [1] | [19]
inactive: all other assays above

CN1C(=O)CN=C(c2ccccc2)c2cc([N+](=O)[O-])ccc21
not listed: [12] | [17]
inactive: all other assays above

O=C(Cc1ccccc1)OCCc1ccccc1
not listed: [16] | [17] | [18] | [19]
inactive: all other assays above

N#CC(C#N)=C(C#N)C#N
not listed: [12] | [14] | [15] | [16] | [18] | [19]
inactive: all other assays above
